Experimental data reported in PubChem BioAssay (NCATS).
Results filed as inconclusive are left out. Calls of active or inactive are those of the source. Calls follow the shape of the dose curve; as a rule, active = well fitted cell-killing curve with a large enough effect; inconclusive = small, poorly fitted or top-dose-only effect, or effect the other way; inactive = no such curve, though single readings can be large or run the other way. Non-standard residues stand in square brackets, D forms with d. Residues, ends and D or L forms follow the SMILES beside them. *: point of attachment. Nva = CCC[C@H](N)C(=O)O; Cbz = O=C(OCc1ccccc1)*

assay: qHTS of pediatric cancer cell lines to identify multiple opportunities for drug repurposing: Confirmatory screen for Rh30 cells (AID 1347126); settings: Rh30 rhabdomyosarcoma cell viability; series mostly up to 45.9 µM; also: nearly all actives have a fitted effect of over 55% in size
How it was run: (§1)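 Cells (500-1,000/well) in growth media were settled 5 h at 37 degrees C, then given compounds for 48 h. Viability was read as CellTiter-Glo luminescence. Primary runs used MIPE at 11 points (0.78 nM-46 µM) and NPC at 8 points (0.59 nM-46 µM); follow-ups used 11 points.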
Potency is read from the fitted curve at half-maximal effect.

Row | Structure (SMILES) | Potency
1 | COc1cc2c(cc1OC)[C@@H]1C(=O)c3ccc4c(c3O[C@@H]1CO2)C=CC(C)(C)O4 | 1850 nM (active)
2 | Nc1ncn([C@@H]2O[C@H](CO)[C@@H](O)[C@@H]2O)c(=O)n1 | 18500 nM (active)
3 | CS(=O)(=O)N1CCc2c(-c3cnc(N)nc3)nc(N3CCOCC3)nc21 | 1470 nM (active)
4 | CC(C)(O)Cn1c(NC(=O)c2ccc(-c3cn[nH]c3)s2)nc2cc(CN3CCOCC3)ccc21 | 657 nM (active)
5 | O=C(NC1CC1)c1cccc(-c2ccc3c(NC(=O)C4CC4)n[nH]c3c2)c1 | inactive
6 | C=C1C(=CC=C2CCC[C@]3(C)[C@@H]([C@H](C)CCCC(C)(C)O)CC[C@@H]23)C[C@@H](O)C[C@@H]1O | inactive
7 | COC(=O)[C@@H]1[C@H]2C[C@@H]3c4[nH]c5ccccc5c4CCN3C[C@@H]2CC[C@@H]1O | inactive
8 | CC(C)C[C@H](NC(=O)CNC(=O)c1cc(Cl)ccc1Cl)B1OC(=O)CC(CC(=O)O)(C(=O)O)O1 (stereo partly specified) | 2330 nM (active)
9 | C[C@H](NCc1ccc2c(c1)nc(NC(=O)c1ccc(-c3cn[nH]c3)s1)n2CCc1ccccc1)C(C)(C)C | 4140 nM (active)
10 | C[C@@H](Oc1ccc2[nH]nc(C=Cc3cnn(CCO)c3)c2c1)c1c(Cl)cncc1Cl | 4140 nM (active)
11 | CN(CC(=O)N(Cc1ccc(C2CCCCC2)cc1)c1ccc(C(=O)O)c(O)c1)S(=O)(=O)c1c(F)c(F)c(F)c(F)c1F | inactive
12 | CC(C)C[C@H](NC(=O)[C@@H](NC(=O)c1cccc(-c2ccccc2)n1)[C@@H](C)O)B(O)O | 3290 nM (active)
13 | CC(C=CC(=O)NO)=C[C@@H](C)C(=O)c1ccc(N(C)C)cc1 | inactive
14 | COC(=O)C=CC(=O)OC | 4140 nM (active)
15 | C[C@@]12C(=O)OC(=O)[C@@]1(C)C1CCC2O1 | 3290 nM (active)
16 | Cc1ccc([N+](=O)[O-])cc1S(=O)(=O)N(C)N=Cc1cnc2ccc(Br)cn12 | 4650 nM (active)
17 | CC(=O)NCC(=O)N1[C@H]2CC[C@H]1c1cc(Nc3ncc(C(F)(F)F)c(NC4CCC4)n3)ccc12 | 3690 nM (active)
18 | COC1=C2C[C@@H](C)C[C@H](OC)[C@@H](O)[C@@H](C)C=C(C)[C@H](OC(N)=O)[C@@H](OC)C=CC=C(C)C(=O)NC(=CC1=O)C2=O | 1310 nM (active)
19 | CCC[C@@H](C=O)NC(=O)[C@H](CC(C)C)NC(=O)[C@H](CC(C)C)NC(=O)OCc1ccccc1 (Cbz-Leu-Leu-[Nva]-aldehyde) | 4140 nM (active)
20 | COC[C@H](NC(=O)c1cnc(C)s1)C(=O)N[C@@H](COC)C(=O)N[C@@H](Cc1ccccc1)C(=O)[C@@]1(C)CO1 | 737 nM (active)
21 | Cc1cnc(Nc2ccc(CN3CCOCC3)cc2)nc1Nc1cccc(S(=O)(=O)NC(C)(C)C)c1 | inactive
22 | C=CC(=O)N1CCc2ccc(-n3c(=O)ccc4cnc5ccc(-c6cnn(C)c6)cc5c43)cc21 | 5220 nM (active)
23 | O=C1NC(=O)C(=Cc2ccc3nccc(-c4ccncc4)c3c2)S1 | 6570 nM (active)
24 | O=S(=O)(O)CCSSCCS(=O)(=O)O | inactive
25 | N#CNC(=NCCCCCCOc1ccc(Cl)cc1)Nc1ccncc1 | 18.5 nM (active)

assay: qHTS of pediatric cancer cell lines to identify multiple opportunities for drug repurposing: Confirmatory screen for Saos-2 cells (AID 1347127); settings: Saos-2 osteosarcoma cell viability; series mostly up to 45.9 µM; also: nearly all actives have a fitted effect of over 60% in size
How it was run: as §1

Row | Structure (SMILES) | Potency
26 | CC(C(C)N1CC(=O)NC(=O)C1)N1CC(=O)NC(=O)C1 (stereo unspecified) | inactive
27 | O=C(C=CC#Cc1cccc(NS(=O)(=O)c2ccccc2)c1)NO | 2930 nM (active)
28 | COc1ccc(S(=O)(=O)Nc2cccnc2Nc2ccc(O)cc2)cc1 | 522 nM (active)
29 | Nc1nc2c(c(=O)[nH]1)N(C=O)[C@H](CNc1ccc(C(=O)N[C@@H](CCC(=O)O)C(=O)O)cc1)CN2 | inactive
30 | COc1ccc(C=Cc2cc(OC)c(OC)c(OC)c2)cc1NC(=O)[C@H](N)CO | 73.7 nM (active)
31 | CCS(=O)(=O)Nc1ccc2[nH]c(O)c(C(=Nc3ccc(CN4CCCCC4)cc3)c3ccccc3)c2c1 | 737 nM (active)
32 | CCc1cc(C(C)=NOCc2ccc(C3CCCCC3)c(C(F)(F)F)c2)ccc1CN1CC(C(=O)O)C1 | 14700 nM (active)
33 | C=Cc1c(C)c2cc3nc(cc4[nH]c(cc5nc(cc1[nH]2)C(C)=C5CCC(=O)O)c(CCC(=O)OC)c4C)[C@@]1(C)C3=CC=C(C(=O)OC)[C@H]1C(=O)OC | inactive
34 | COc1cc([C@@H]2c3cc4c(cc3[C@H](O)[C@H]3COC(=O)[C@@H]23)OCO4)cc(OC)c1OC | 522 nM (active)
35 | CC(C)(N)c1ccc(-c2nc3ccccc3nc2-c2ccccc2)cc1 | 737 nM (active)
36 | CCN(CC)CCNC(=O)c1c(C)[nH]c(C=C2C(=O)Nc3ccc(F)cc32)c1C | 26900 nM (active)
37 | CNC(=O)Nc1ccc(-c2nc(N3CC4CCC(C3)O4)c3cnn(C4CCC5(CC4)OCCO5)c3n2)cc1 | 1310 nM (active)
38 | FC(F)c1nc2ccccc2n1-c1nc(N2CCOCC2)nc(N2CCOCC2)n1 | 827 nM (active)
39 | COc1cc2c(cc1OC)[C@@H]1C(=O)c3ccc4c(c3O[C@@H]1CO2)C=CC(C)(C)O4 | 3690 nM (active)
40 | Nc1ncn([C@@H]2O[C@H](CO)[C@@H](O)[C@@H]2O)c(=O)n1 | 20800 nM (active)
41 | CS(=O)(=O)N1CCc2c(-c3cnc(N)nc3)nc(N3CCOCC3)nc21 | 2330 nM (active)
42 | CC(C)(O)Cn1c(NC(=O)c2ccc(-c3cn[nH]c3)s2)nc2cc(CN3CCOCC3)ccc21 | 585 nM (active)
43 | C=C1C(=CC=C2CCC[C@]3(C)[C@@H]([C@H](C)CCCC(C)(C)O)CC[C@@H]23)C[C@@H](O)C[C@@H]1O | inactive

Row | Structure (SMILES) | Potency
44 | COC(=O)[C@@H]1[C@H]2C[C@@H]3c4[nH]c5ccccc5c4CCN3C[C@@H]2CC[C@@H]1O | inactive
45 | CC(C)C[C@H](NC(=O)CNC(=O)c1cc(Cl)ccc1Cl)B1OC(=O)CC(CC(=O)O)(C(=O)O)O1 (stereo partly specified) | 4650 nM (active)
46 | C[C@H](NCc1ccc2c(c1)nc(NC(=O)c1ccc(-c3cn[nH]c3)s1)n2CCc1ccccc1)C(C)(C)C | 1470 nM (active)
47 | C[C@@H](Oc1ccc2[nH]nc(C=Cc3cnn(CCO)c3)c2c1)c1c(Cl)cncc1Cl | 2610 nM (active)
48 | CN(CC(=O)N(Cc1ccc(C2CCCCC2)cc1)c1ccc(C(=O)O)c(O)c1)S(=O)(=O)c1c(F)c(F)c(F)c(F)c1F | 26100 nM (active)
49 | CC(C)C[C@H](NC(=O)[C@@H](NC(=O)c1cccc(-c2ccccc2)n1)[C@@H](C)O)B(O)O | 414 nM (active)
50 | CC(C=CC(=O)NO)=C[C@@H](C)C(=O)c1ccc(N(C)C)cc1 | 1850 nM (active)
51 | COC(=O)C=CC(=O)OC | inactive
52 | C[C@@]12C(=O)OC(=O)[C@@]1(C)C1CCC2O1 | 2610 nM (active)
53 | Cc1ccc([N+](=O)[O-])cc1S(=O)(=O)N(C)N=Cc1cnc2ccc(Br)cn12 | 2330 nM (active)
54 | CC(=O)NCC(=O)N1[C@H]2CC[C@H]1c1cc(Nc3ncc(C(F)(F)F)c(NC4CCC4)n3)ccc12 | 585 nM (active)
55 | COC1=C2C[C@@H](C)C[C@H](OC)[C@@H](O)[C@@H](C)C=C(C)[C@H](OC(N)=O)[C@@H](OC)C=CC=C(C)C(=O)NC(=CC1=O)C2=O | 928 nM (active)
56 | CCC[C@@H](C=O)NC(=O)[C@H](CC(C)C)NC(=O)[C@H](CC(C)C)NC(=O)OCc1ccccc1 (Cbz-Leu-Leu-[Nva]-aldehyde) | 3290 nM (active)
57 | Cc1cnc(Nc2ccc(CN3CCOCC3)cc2)nc1Nc1cccc(S(=O)(=O)NC(C)(C)C)c1 | 9270 nM (active)
58 | C=CC(=O)N1CCc2ccc(-n3c(=O)ccc4cnc5ccc(-c6cnn(C)c6)cc5c43)cc21 | 5220 nM (active)
59 | O=C1NC(=O)C(=Cc2ccc3nccc(-c4ccncc4)c3c2)S1 | 2930 nM (active)
60 | O=S(=O)(O)CCSSCCS(=O)(=O)O | inactive
61 | N#CNC(=NCCCCCCOc1ccc(Cl)cc1)Nc1ccncc1 | 20800 nM (active)
